Only some compounds are listed: those with a hit (about 4.1% of all), similar ones and a draw of the others.
DAX1 inh-1: DAX1 (NR0B1) inhibition, primary screen; HEK293T StAR-luciferase reporter, SF-1/DAX-1 repression relief; inhibition, % at 6.8 µM; 370,000 compounds, 1.1% hits; AID 652010;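 active means inhibition above the mean over all tested compounds plus 3 SD, cut at about 3.6% in these data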;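 further: 0% = DAX-1 cells with DMSO and 100% = cells lacking DAX-1 with DMSO; higher inhibition means more luminescence from relief of DAX-1 repression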
DAX1 inh-2: inhibitors of human orphan nuclear receptor DAX1 (NR0B1); HEK293 Gal4-DAX1 luciferase reporter, luminescence; P51843; inhibition, % at 6.75 µM; 340,000 compounds, 0.99% hits;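 active means inhibition above the mean over all tested compounds plus 3 SD, cut at about 4.2% in these data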;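 further: 0% = DAX1-transfected cells with DMSO and 100% = empty-vector control cells with DMSO; inhibition shows as a rise in luminescence from relieved DAX1 repression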
Target sequence (P51843 207-470 limits assumed): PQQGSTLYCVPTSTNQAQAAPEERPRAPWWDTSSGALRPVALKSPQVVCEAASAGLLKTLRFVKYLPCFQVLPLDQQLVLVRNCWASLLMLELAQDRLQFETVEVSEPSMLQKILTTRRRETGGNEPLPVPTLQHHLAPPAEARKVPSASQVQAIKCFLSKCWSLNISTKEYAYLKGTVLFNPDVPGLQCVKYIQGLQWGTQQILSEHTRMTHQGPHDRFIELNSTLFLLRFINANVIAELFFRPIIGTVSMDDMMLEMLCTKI
hgDAF12 agonist: agonists of H. glycines DAF-12 nuclear receptor. 370,000 compounds, 1.8% hits. HEK293 GAL4-hgDAF12 UAS-luciferase reporter, agonist luminescence; normalized to butyrate control. activation, % at 6.8 µM. AID 687014;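 active means activation above a cutoff set at the mean of all screened compounds plus 3 SD, cut at about 10% in these data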;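 further: 0% = DMSO wells and 100% = sodium butyrate wells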
ssDAF12 agonist: activators of S. stercoralis DAF-12 nuclear receptor. AID 652126. activation, % at 6.8 µM. HEK293 ssDAF-12/GRIP1 lit1-tk-luc reporter, luminescence; % of 3 µM dafachronic acid response. 370,000 compounds, 1% hits;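 active means activation above the mean over all tested compounds plus 3 SD, cut at about 0.9% in these data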;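 further: 0% = DMSO-only wells and 100% = 3 µM delta7-dafachronic acid wells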
hcDAF12 agonist: H. contortus DAF-12 activation, primary screen; 370,000 compounds, 1.4% hits; HEK293 hcDAF-12 lit1-tk-luc reporter, luminescence; 0% DMSO, 100% Δ7-dafachronic acid; activation, % at 6.8 µM;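 active means activation above the mean of all tested compounds plus 3 SD, cut at about 5.5% in these data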;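 further: 100% = response to 3 µM Δ7-dafachronic acid high control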
PolyA inh: yeast polyadenylation inhibition | S. cerevisiae SKY197-pL101 polyadenylation reporter, beta-gal luminescence; efflux-impaired pdr1/pdr3 knockout yeast; score 100 = 6 SD above DMSO | activity score, % at 12 µM | 300,000 compounds, 0.02% hits;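 active means lowest replicate activity score at least 50, where 100 means six control SD above control mean; inconclusive means lowest score under 50 but half or more replicates reach 50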;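 further: yeast exposed to compound for 9 h at 30 °C; higher score means more reporter readthrough which indicates perturbed polyadenylation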
LXRb hcDAF ctr: counter-screen for hcDAF-12 agonists: agonists of human LXR-beta | shares compounds with hcDAF12 agonist | HEK293 Gal4-LXR tk-luc reporter, luminescence, 24 h; normalized: DMSO 0%, positive control 100% | activation, % at 6.8 µM | 3,400 tested, under 10 active | AID 743027;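 active means mean percent activation of the reporter above a cutoff set as the average over tested compounds plus their standard deviation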
Target sequence (P55055 whole entry, looked up, the tested form may be a part): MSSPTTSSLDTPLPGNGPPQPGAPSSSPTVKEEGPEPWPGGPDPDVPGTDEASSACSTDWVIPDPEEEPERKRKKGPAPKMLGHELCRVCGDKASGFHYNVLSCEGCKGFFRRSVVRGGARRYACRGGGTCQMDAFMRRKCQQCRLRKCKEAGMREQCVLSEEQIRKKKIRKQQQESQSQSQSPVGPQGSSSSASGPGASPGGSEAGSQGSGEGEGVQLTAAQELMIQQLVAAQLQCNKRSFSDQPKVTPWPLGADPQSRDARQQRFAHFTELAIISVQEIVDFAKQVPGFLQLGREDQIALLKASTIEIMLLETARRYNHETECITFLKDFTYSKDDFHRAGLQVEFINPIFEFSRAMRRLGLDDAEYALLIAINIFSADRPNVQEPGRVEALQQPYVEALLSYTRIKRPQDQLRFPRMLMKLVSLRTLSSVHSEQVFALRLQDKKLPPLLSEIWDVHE
hcDAF12 conf: confirmation of H. contortus DAF-12 agonists; shares compounds with hcDAF12 agonist; HEK293 hcDAF-12 lit1-tk-luc reporter, luminescence; % of Δ7-dafachronic acid response; activation, % at 6.8 µM; 3,400 compounds, 61% hits;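 active means mean activation across triplicate tests above the threshold derived from the earlier primary screen, cut at about 5.5% in these data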;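 further: 0% = DMSO only wells and 100% = 3 µM Δ7-dafachronic acid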
* marks the source's active call; other numbers are inactive results; ? = inconclusive; · = no result shown.

SMILES	DAX1 inh-1	DAX1 inh-2	hgDAF12 agonist	ssDAF12 agonist	hcDAF12 agonist	PolyA inh	LXRb hcDAF ctr	hcDAF12 conf
COc1nc2c(c(-c3cc(Br)cs3)c1C#N)Cc1ccccc1-2	0.1	0.1	0.4	-0.8	-0.6	-7.2	·	·
Cc1c(NC(=S)NC(=O)c2cccc3ccccc23)cccc1C(=O)O	0.9	0.4	-0.8	-1.3	-1.9	13.9	·	·
CN(C)c1ccc(N=Cc2nc(-c3ccccc3)oc2OC(=O)c2ccccc2)cc1	1.8	1.5	13.1*	-0.7	6.8*	-10.7	0.1	4.4
COc1ccccc1-n1cc2ccc([N+](=O)[O-])cc2n1	0.2	1.3	10.0	0.1	8.6*	-11.0	0.5	6.6*
CCC(=O)NNc1nc2c(F)cccc2s1	0.1	3.9	5.4	0.0	7.0*	-2.6	-0.3	3.8
C/C(=N\NC(=S)Nc1ccc(C)c(C)c1)c1ccc(N2CCOCC2)cc1	0.1	0.2	3.4	-0.2	6.9*	17.3	-0.2	2.3
O=C(COC(=O)c1ccc([N+](=O)[O-])s1)NCc1ccccc1	-0.3	2.0	-2.9	-1.2	1.2	2.9	·	·
Cc1ccc(-c2nc3cccnc3s2)cc1NC(=O)c1ccco1	1.7	0.7	8.9	0.5	13.3*	-24.0	0.2	4.5
NS(=O)(=O)c1ccc(CCNC(=O)c2ccc3ccccc3n2)cc1	1.1	0.2	6.0	0.5	6.8*	11.6	0.2	8.5*
CNc1cc([N+](=O)[O-])ccc1N/C=C/C(=O)c1cccs1	2.0	1.4	3.1	0.8	8.9*	0.7	-0.3	4.7
Clc1ccccc1-c1nc(-c2cccnc2)no1	2.6	2.9	8.6	1.3*	8.1*	-12.6	1.3	8.1*
COc1ccc(NC(=S)NCCc2c(C)[nH]c3ccc(OC)cc23)cc1	-0.7	1.6	-4.9	-2.1	-3.6	3.5	·	·
CCN=C1NN=C(c2cc(C)n(CCc3ccccc3)c2C)CS1	1.4	0.3	1.1	-0.1	3.8	·	·	·
CCOC(=O)c1c(C)nc2sc3c(=O)n(-c4ccc(OC)cc4)cnc3c2c1-c1ccc(OC)cc1	-0.3	-0.2	3.6	-0.9	-0.1	15.6	·	·
COc1cc(Cl)ccc1OCc1cc(C(=O)NC(C)Cc2cnccn2)no1 (centres undefined)	2.6	1.8	12.6*	1.5*	8.5*	7.2	0.8	6.0*
Cc1ccc(C)c(N=Nc2nc3ccccc3n2C)c1	0.5	2.5	8.2	1.2*	12.3*	-7.0	1.0	13.3*
Cc1ccc(/C=C/C(=O)Nc2ccc(S(=O)(=O)Nc3onc(C)c3C)cc2)cc1	0.2	0.4	-1.9	-0.3	2.2	6.5	·	·
COc1ccccc1C(=O)NNC(=O)c1cccc(F)c1	3.9*	0.0	6.9	1.2*	10.4*	17.5	1.4	11.0*
O=C1c2ccccc2NC(c2ccccc2O)N1O (centres undefined)	0.1	0.3	2.5	-1.1	1.4	14.5	·	·
Cc1ccc(/C=N/NC(=O)C(O)c2ccccc2)o1 (centres undefined)	0.1	-1.4	1.3	-1.2	-1.6	11.5	·	·
Cn1c(NC(=S)Nc2ccccc2)nc2ccccc21	2.2	-0.5	10.7*	0.6	7.9*	-11.3	0.7	4.9
Cc1ccoc1C(=O)Nc1ccc2ccccc2c1	1.4	-1.8	12.2*	0.4	17.1*	-11.3	2.0	14.3*
Cc1cc(O)c(C(=O)/C=C/c2ccc(Cl)cc2)c(=O)o1	0.9	1.1	6.4	0.5	13.2*	-4.1	0.1	0.4
CC[C@@H](CCCc1ccc(OC)cc1)CCC(=O)N(c1ccccc1)c1ccccc1	0.2	·	-0.9	-1.6	-0.5	·	·	·
COC(=O)[C@]12C[C@H](CC(=O)NCc3cccs3)C(=O)N(CCC3=CCCCC3)C1=C[C@H](C1CCCC1)O[C@@H]2C	-0.3	·	-2.2	-0.8	-2.8	·	·	·
SMILES	DAX1 inh-1	DAX1 inh-2	hgDAF12 agonist	ssDAF12 agonist	hcDAF12 agonist	PolyA inh	LXRb hcDAF ctr	hcDAF12 conf
O=[N+]([O-])c1cccc2ccc(/C=C/c3ccc(C(F)(F)F)cc3)nc12	-0.2	0.2	2.0	-0.3	7.6*	0.0	-0.1	2.1
Cc1ccc(NC(=O)Cc2noc3ccccc23)nc1	0.8	-0.8	4.0	-1.4	-1.1	0.0	·	·
COc1cccc(/C=C2\CC3(OC(=O)c4ccccc4)CCCN2C3)c1 (centres undefined)	-0.2	·	-1.6	-0.8	1.5	·	·	·
COC(=O)C1=C(C)N(C)C(=NCc2ccc3c(c2)OCO3)NC1c1ccc(F)cc1 (centres undefined)	-0.2	·	0.5	-0.9	-1.0	·	·	·
O=C(NCCc1cccs1)c1ccc(Cl)cc1	3.0	-1.9	10.9*	0.6	7.6*	-10.0	0.8	2.5
C#CCCC(=O)Nc1sc2c(c1-c1nc3ccccc3s1)CCN(C(C)C)C2	·	·	8.3	-0.3	9.7*	·	0.2	2.1
COc1ccc2c3c([nH]c2c1)[C@]1(NCC3)C(=O)N(C)c2ccc(Cl)cc21	-1.2	·	1.8	0.6	1.6	·	·	·
Cc1csc(-c2ccc3cc(Cl)cc(Cl)c3n2)n1	1.3	·	2.0	0.4	10.1*	·	0.6	11.1*
CC(=O)c1ccc(Cc2ccc(C(C)=O)cc2)cc1	-0.4	-1.6	1.7	-1.9	-1.5	-8.7	·	·
C(=N\Nc1ccccc1)/c1nc2ccccc2s1	3.0	4.8*	23.8*	3.8*	18.5*	-23.9	2.7	23.5*
COc1cc(NC(=O)c2ccccc2)c(C)cc1NC(=O)CSc1nnc(-c2cnccn2)n1-c1ccc(C)cc1	-1.9	·	-3.2	-1.2	-1.3	·	·	·
Cc1ccc2occ(/C=N/NC(=O)c3ccncc3)c(=O)c2c1	0.6	-0.1	2.3	-1.6	-0.9	0.7	·	·
Cc1ccc(C(=O)Nc2ccc3nc(C)sc3c2)s1	2.7	1.5	9.8	-0.4	2.5	-5.3	·	·
COc1cc(C#N)c(N=C(SCC#N)N2CCOCC2)cc1OC	0.0	-0.3	-0.2	-1.3	-1.7	8.8	·	·
CC(=O)Nc1sc2c(c1-c1nc3ccccc3s1)CCN(C(C)C)CC2	·	·	-0.7	1.1*	13.3*	·	0.9	14.8*
CCCN1CCC(NC(=S)Nc2ccc([N+](=O)[O-])cc2)CC1	0.6	2.5	-0.3	-1.0	3.7	10.0	·	·
COc1ccc(C(=O)O/N=C(\N)c2ccccc2Cl)cc1OC	0.5	-0.9	8.0	-0.3	2.6	-23.6	·	·
COc1ccc(Nc2cccc3ccccc23)cc1	0.6	0.4	4.6	1.3*	6.9*	-13.1	0.5	6.5*

High-throughput results as filed in PubChem BioAssay.
